As usually defined, the inhibition is the change of the read-out against control, counted positive when it falls.

The structures appear in SMILES notation. Among all 120,000 compounds or so, about 840 (0.7%) were called active.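 How the source made its calls: active means inhibition above the batch mean plus 3 SD, and confirmed as a hit on visual image review (cut at about 43% in these data); inconclusive means passes the inhibition cutoff but fails visual image review; inactive means the rest.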 This excerpt belongs to a sample that is enriched for actives.

The nature of the assay: E-selectin induction blockers in HUVEC – imaging, immunofluorescence, high content, primary screen (AID 1246).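 Further: 0% = TNF-stimulated DMSO wells and 100% = unstimulated control wells.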 The note with it: HUVEC TNFa-induced E-selectin immunofluorescence, at 2 µM, stronger effect = higher value.
In the case of `COc1ccc(NC(=O)CN2C(=O)CSC2=O)cc1`, the inhibition is -1.6% (inactive). For the compound `CSc1nc2nc(-c3cccc(C(F)(F)F)c3)ccn2n1`, the inhibition is -26.4% (inactive). The result for `Cc1cc(NC(=O)CCC(=O)N(CC(=O)NCC2CCCO2)c2ccccc2C)no1` (stereo not given) reads 66.4% (active); that for `COc1ccc(C2/C(=C(/O)c3ccccc3)C(=O)C(=O)N2c2ncccn2)cc1OC` (stereo not given), -2.78% (inactive). To `CC(=O)c1cccc(NC(=O)Nc2ccc(C)cc2)c1` belongs 8.52% (inactive). With `CCCS(=O)(=O)N1CCC(CCOc2ccccc2)(C(=O)OCC)CC1`, the inhibition is -12.3% (inactive).

Take `COCCCNCCOCCOc1ccc(Cl)cc1Br`: the inhibition was -28.3% (inactive). For the compound `Cn1c(=O)cc(OCCCC(=O)N2CCN(Cc3ccc4c(c3)OCO4)CC2)c2ccccc21`, the inhibition is 52.1% (active). With `Cc1cc(C)cc(OCC(=O)Nc2ccc(S(=O)(=O)Nc3ccccn3)cc2)c1`, the inhibition is -36.2% (inactive). As to `COc1ccccc1CNC(=O)c1cc(=O)c2ccccc2o1`, the inhibition is 6.95% (inactive). For `Cc1ccc(-n2c(C)cc(C(=O)CN3C(=O)C(=O)N(C4CCCC4)C3=O)c2C)cc1`, the inhibition is -16.5% (inactive). The result for `O=c1[nH]c2cccnc2n(CCNc2ncc(C(F)(F)F)cc2Cl)c1=O` reads -0.32% (inactive); that for `CCCCN(CC(=O)NC(C)(C)C)C(=O)C(=O)Nc1ccc2c(c1)OCCO2`, -8.58% (inactive). Regarding `CC1CCCN(CC(O)COc2ccc3c(c2)OCO3)C1` (stereo not given), the inhibition is 11.9% (inactive). For the compound `Cn1c(=O)cc(OCCCC(=O)N2CCN(c3ccccn3)CC2)c2ccccc21`, the inhibition was -12.9% (inactive). Turning to `COC(=O)C(=Nc1ccccc1)/C(C(=O)C(=O)N(C)c1ccccc1)=C(\O)c1ccc(Cl)cc1`, the inhibition is -20.7% (inactive). As for `COc1cccc(C(=O)Oc2cc(C)[nH]c(=O)c2[N+](=O)[O-])c1`, the inhibition was 21.9% (inactive).

For `Cc1ccc(SCC(=O)NC(=O)NCc2ccco2)c(C)c1`, the inhibition was 76% (active). As to `CCN(CC)c1ccc2c(Nc3ccccc3)c(C=O)c(=O)oc2c1`, the inhibition is -20.2% (inactive). With `O=C(CC12CC3CC(CC(C3)C1)C2)NCc1ccco1`, the inhibition was 23.1% (inactive). Consider `CCN(C(=O)CN1CCN(Cc2ccccc2)CC1)c1c(N)n(Cc2ccccc2)c(=O)[nH]c1=O`, for which the inhibition is -54.5% (inactive).

As for `CCNC(=S)NNC(=O)c1ccc2ncccc2c1`, the inhibition was 9.15% (inactive). Consider `CCNC(=S)NNC(=O)C1CCN(Cc2ccccc2)CC1`, for which the inhibition was -1.82% (inactive). The result for `O=C(c1c(Cl)nc2sccn12)N1CCCc2ccccc21` reads 79% (active); that for `Cc1cccc(NC(=O)CN2C(=O)CNC2=O)c1`, -1.87% (inactive); that for `CCCCOc1ccc(N(CC(=O)NCC2CCCO2)C(=O)CCC(=O)Nc2cc(C)ccn2)cc1` (stereo not given), 13.7% (inactive). Take `O=C(Cn1nnc2ccccc2c1=O)NCc1ccc(Cl)cc1`: the inhibition is -24.9% (inactive). For `COc1ccc(S(=O)(=O)N2CCN(C(=O)c3cc(C)oc3C)CC2)cc1`, the inhibition is -37.8% (inactive). Take `CC(=O)c1cnc(-c2ccccc2)s1`: the inhibition was -23.3% (inactive). The result for `CCOC(=O)N1CCN(C(=O)CSc2nc(C)nc3c2c(=O)n(C)c(=O)n3C)CC1` reads -25% (inactive); that for `O=[n+]1c2c(n([O-])c3cc(Br)ccc31)CCC2`, 8.3% (inactive). The result for `COc1ccc(Cc2nnc(NC(=O)Cc3cccs3)s2)cc1` reads 83.6% (active). Take `CCOC(=O)c1c(-c2ccc(C)cc2C)csc1NC(=O)CSc1nnnn1C`: the inhibition was -25.1% (inactive). Turning to `CCOC(=O)N1CCN(CCC(=O)Nc2cc(OC)ccc2OC)CC1`, the inhibition was -40.9% (inactive). In the case of `CCOC(=O)Nc1ccccc1N1C(=O)c2ccccc2C1=O`, the inhibition was -7.24% (inactive).

Take `Cc1ccc(CNC(=O)c2cccnc2Cl)cc1`: the inhibition was -5.85% (inactive). Consider `CCCNc1ncnc2sc(C)c(C)c12`, for which the inhibition is 99.7% (active). The result for `O=C(O)/C=C/c1ccc(OCCCF)cc1` reads -53.3% (inactive). The result for `Cc1ccc(-c2csc3nnc(SCC(=O)NCc4ccco4)n23)cc1` reads -6.76% (inactive); that for `C=CCN(CC=C)CCOc1ccccc1[N+](=O)[O-]`, -5.8% (inactive). In the case of `CC1(c2ccccc2Cl)NC(=O)N(CC(=O)NC(=O)NCc2ccco2)C1=O` (stereo not given), the inhibition was 23.7% (inactive).

With `CC(=O)NCCn1c(SCC(=O)Nc2ccc(C)cc2)nc2ccccc2c1=O`, the inhibition is -10.7% (inactive). Take `CCOC(=O)c1sc(NC(=O)CSc2nnc(-c3ccco3)o2)c(C(=O)OCC)c1C`: the inhibition was -40.2% (inactive). As for `CCc1ccc(NC(=O)Cn2nc(C)c([N+](=O)[O-])c2C)cc1`, the inhibition is 24.3% (inactive). In the case of `Cc1nc(-c2ccc(Cl)cc2)sc1C(=O)CBr`, the inhibition is 24.5% (inactive).

On to `O=C(NCc1nnc(SCC(=O)N2CCCc3ccccc32)o1)c1ccccc1F`, for which the inhibition was -38.5% (inactive).

Take `COc1ccc(NC(=O)c2ccc(OC)cc2)cc1`: the inhibition was -30.5% (inactive). Consider `CCOC(=O)c1c(NC(=O)CSc2nnc(CNc3ccc(C)cc3C)o2)sc(C)c1C`, for which the inhibition is 74.5% (active). Regarding `Cc1ccc(CN2CCN(Cc3ccc4ncccc4c3)CC2CCO)cc1` (stereo not given), the inhibition was -11.2% (inactive).

On to `CCN1C(=O)/C(=c2\s/c(=C3\Sc4ccccc4N3C)c(=O)n2C)N(C)C1=S`, for which the inhibition was -4.14% (inactive). Consider `CCCCC(CC)CNC(=O)C(=O)C1C(=O)Nc2ccccc21` (stereo not given), for which the inhibition is -10.1% (inactive). Regarding `O=S(=O)(/N=C(/Nc1ccccn1)c1ccccc1)c1ccc(Cl)cc1`, the inhibition was -19.7% (inactive). To `CCCCSc1nnc(-c2ccc(NC(=O)CC)cc2)n1C` belongs 1.71% (inactive); to `Cc1cc(Cl)ccc1N1C(=O)CC(SCCC(=O)O)C1=O` (stereo not given), -14% (inactive); to `O=C(O)CCCCOn1ccnc1`, 2.16% (inactive). For `CC(C)C(c1nnnn1CCc1ccccc1)N1CCN(C(=O)c2ccco2)CC1` (stereo not given), the inhibition is 20.3% (inactive). For `N/C(Cc1ccc([N+](=O)[O-])cc1)=N\OC(=O)COc1ccc2ccccc2c1`, the inhibition was 62.5% (active). The result for `Cc1nccn1CCCNC(=O)CC1C(=O)NCCN1Cc1ccc(Cl)c(F)c1` (stereo not given) reads -5.16% (inactive). The result for `O=C1CCC(=O)N1c1ccc(NCCc2ccccc2F)c([N+](=O)[O-])c1` reads -8.93% (inactive); that for `CC(=O)NCCC(=O)Nc1cc(S(=O)(=O)N2CCOCC2)ccc1N1CCOCC1`, -13.3% (inactive). For the compound `CCn1c(SCC(=O)NCc2ccco2)nnc1-c1ccc(N)cc1`, the inhibition is 69.4% (active). Take `CN(C)CC(C)(C)CNC(=O)c1cc(Br)cc(Br)c1O`: the inhibition was 0.11% (inactive). Regarding `Cn1c(SCC(=O)Nc2cccc(NC(=O)c3cccs3)c2)nnc1-c1ccncc1`, the inhibition is 26.7% (inactive).

`C/[N+]([O-])=C\c1ccc([N+](=O)[O-])o1`: the inhibition was -20.9% (inactive).

On to `CCOc1cc(-c2nc3cc(C)ccn3c2NCC2CCCO2)ccc1O` (stereo not given), for which the inhibition is -1.41% (inactive). In the case of `COc1ccc(CN2CCNC(=O)C2CC(=O)N(C)Cc2ccccn2)cc1OC` (stereo not given), the inhibition was -8.81% (inactive). As to `CC(=O)Nc1ccc(C(=O)OCC(=O)Nc2ccc([N+](=O)[O-])cc2C(F)(F)F)cc1`, the inhibition is -7.06% (inactive). In the case of `CC(=O)c1ccc(N=C2SCCCN2C(=O)C2CCCCC2)cc1`, the inhibition was 7.89% (inactive). Regarding `COc1ccc(CS(=O)/C(Cl)=C(/Cl)C(=O)Nc2ccc(OC)nc2)cc1` (stereo not given), the inhibition was 99.4% (active). For `Cc1cc(C)c2c(c1)c(C)cc1nnc(SCC(=O)NCc3ccco3)n12`, the inhibition is 9.01% (inactive). As to `Cc1ccc(C(c2nnnn2CS(=O)(=O)c2ccc(C)cc2)N2CCC(C(N)=O)CC2)cc1` (stereo not given), the inhibition is -22.9% (inactive). With `COc1ccc(-c2nc3cnccn3c2NC(C)(C)CC(C)(C)C)cc1O`, the inhibition is 78.6% (active).

Turning to `O=C1/C(=C\c2ccccc2Cl)SC(=S)N1CCC(=O)N1CCCc2ccccc21`, the inhibition was -3.4% (inactive). Turning to `Brc1cc(/C=N/n2cnnc2)oc1Br`, the inhibition was -13.4% (inactive).

Consider `CC(=O)Nc1ccccc1Sc1ccc2c3c(cccc13)C(=O)N(c1ccc(C)cc1)C2=O`, for which the inhibition is 62.1% (active). To `Oc1ccc(-c2nncn2-c2ccccc2)cc1` belongs -13.7% (inactive). To `CC(=O)c1ccc(-c2nnc(CCC(=O)N(C)Cc3cnc4ccccn34)o2)s1` belongs 4.22% (inactive); to `CCCC(C)C(=O)NCc1ccncc1` (stereo not given), 0.76% (inactive); to `O=C(COC(=O)c1ccco1)NCc1ccc(Cl)cc1`, -1.29% (inactive). `COC(=O)Cn1cc(/C=C/[N+](=O)[O-])c2ccccc21`: the inhibition is -39.6% (inactive). To `O=C(/C=C/c1ccccc1Cl)Nc1ccc(S(=O)(=O)Nc2ncccn2)cc1` belongs -13.4% (inactive); to `O=C(CSc1nc2ccccc2c(=O)n1CCCO)N1CCc2ccccc21`, -7.95% (inactive); to `C(=N/N1CCN(c2ccccc2)CC1)/c1cccs1`, -23.6% (inactive). In the case of `O=C(Oc1cccc(N2C(=O)C3C4c5ccccc5C(c5ccccc54)C3C2=O)c1)c1ccco1` (stereo not given), the inhibition was 13.7% (inactive). The result for `Nc1ccc(S(=O)(=O)Nc2nccc(/C=C/c3ccc(Br)s3)n2)cc1` reads 11.1% (inactive).

With `CCc1cc2c(NC3CCCC3)ncnc2s1`, the inhibition is -4.12% (inactive). For the compound `O=C(CCCN1C(=O)c2cccc3cccc(c23)C1=O)N1CCN(Cc2ccc3c(c2)OCO3)CC1`, the inhibition was -25.6% (inactive). Take `Cc1ccc(N2CCN(/N=C/c3cccs3)CC2)cc1`: the inhibition was 58.4% (active). Take `Cc1ccc(N2CCN(C3=NC(=O)/C(=C\c4cccs4)S3)CC2)cc1`: the inhibition is -36.9% (inactive). Turning to `N/C(Cc1ccc([N+](=O)[O-])cc1)=N\OC(=O)C1CCCCC1`, the inhibition is -1.96% (inactive).

Regarding `Cn1c(SCC(=O)Nc2ccc(Br)cc2F)nnc1-c1ccco1`, the inhibition is -23.6% (inactive). As for `CSc1ncccc1C(=O)N1CCCC(CCC(=O)NCc2ccccc2F)C1` (stereo not given), the inhibition was -22.4% (inactive). Regarding `COc1ccc(-n2nnnc2SCc2nc(N)nc(N3CCOCC3)n2)cc1`, the inhibition is 61.2% (active). The result for `CCN(CC)CCNC(=O)c1ccc(NC(=O)c2c(F)cccc2Cl)cc1` reads -1.94% (inactive); that for `CCc1ccccc1NC(=S)N(CCN1CCCCCC1)Cc1ccco1`, -12.7% (inactive). For `CC(CC(=O)C1C(C)C=CCC1(C)C)NNC(N)=O` (stereo not given), the inhibition was 13.4% (inactive).

`Cc1cc(C)n2nc(C(=O)N(C)C(c3ccccc3)c3ccccc3)nc2n1`: the inhibition was 45.1% (active).

For the compound `CC(=O)Oc1cccc(N2C(=O)CC(Nc3ccc(N4CCOCC4)cc3)C2=O)c1` (stereo not given), the inhibition was -16.6% (inactive). `COc1ccc(-n2nnnc2SCC(=O)NCc2cccs2)cc1`: the inhibition was 12.9% (inactive). To `COCCN(C(=O)CCC(=O)Nc1nccs1)C(C(=O)NC(C)(C)C)c1ccc(Cl)cc1` (stereo not given) belongs 19.2% (inactive).

The record behind these values is PubChem BioAssay AID1246 (Columbia University Molecular Screening Center, 2008).
